This is an account of results in PubChem BioAssay.

Activity calls are given as the source filed them. Unless noted, how the calls were made is not given here.

Assay [1] can be described thus: resazurin metabolic signal in HepG2 cells – cell-based, resazurin fluorescence, 24 h, PK04 Diversity Set, profiling panel (AID 1172). Further: test concentration not given here. The conditions noted are these: HepG2 viability, higher = more signal.
The nature of assay [2]: budding yeast growth changes without added modifier – OD600, strain BY4716, 24 h, basal condition, primary screen (AID 1173). The conditions noted are these: S. cerevisiae BY4716 growth, OD600, 24 h; higher = more signal, called active from +8 up or from −8 down.
Assay [3] in a line: viability profiling in MM1S myeloma cells – cell-based, resazurin fluorescence, basal, 24 h, PK04 Diversity Set, profiling panel (AID 1174). Further: test concentration not given here. The conditions noted are these: higher = more signal, called active from +8 up or from −8 down.
Assay [4] addresses Dihydroorotate dehydrogenase (quinone), mitochondrial (Plasmodium falciparum (isolate 3D7)) (UniProt Q08210). Briefly: inhibition of P. falciparum DHODH – biochemical, C-terminal His tag, absorbance 600 nm, primary screen (AID 1175).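 Further: recombinant parasite enzyme with a five histidine tag at its C terminus; test concentration not given here.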 The conditions noted are these: PfDHODH enzyme, DCIP absorbance 600 nm; higher = more signal, called active from +8 up or from −8 down.
Assay [5] in a line: inhibition of PAO1 biofilm formation – strain PAO1, LB-PBS medium, absorbance 600 nm, primary screen (AID 1176). Further: test concentration not given here. Conditions: P. aeruginosa PAO1 growth/biofilm, A600, 12 h; higher = more signal.
Assay [6] in a line: growth modulation of vineyard yeast isolate – strain RM11-1a, OD600, basal, 24 h, primary screen (AID 1177).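 Further: cultures grown under basal conditions with no added stressor; test concentration not given here.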 The conditions noted are these: S. cerevisiae RM11-1a growth, OD600, 24 h; higher = more signal, called active from +8 up or from −8 down.
Assay [7] in a line: growth of efflux-deficient E. coli DRC39 – strain DRC39, OD650, 24 h, E. coli filamentation inducers, primary screen (AID 1178).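 Further: growth measured as culture turbidity by optical density at 650 nm; test concentration not given here.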 Conditions: E. coli DRC39 acrAB, higher = more signal, called active from +8 up or from −8 down.
Assay [8] in a line: growth of efflux-deficient E. coli DRC39 – strain DRC39, OD650, 48 h, E. coli filamentation inducers, primary screen (AID 1179).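 Further: screen aims at cell division blockers that make cells filament.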 The conditions noted are these: E. coli DRC39 delta-acrAB growth, higher = more signal, called active from +8 up or from −8 down.
Assay [9] is described as follows: viability profiling in RPMI8226 myeloma cells – cell-based, resazurin fluorescence, basal, 24 h, PK04 Diversity Set, profiling panel (AID 1180).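 Further: RPMI8826 multiple myeloma cell line at 5000 cells per well; test concentration not given here.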 The conditions noted are these: higher = more signal. Background: The colour change of resazurin is a common sign of viable cells or microbes.
Assay [10] addresses E3 ubiquitin-protein ligase XIAP (Homo sapiens) (UniProt P98170). Briefly: small molecules binding XIAP protein – biophysical, small-molecule microarray, fluorescence 635 nm, primary screen (AID 1181).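 Further: score merges 667 nm emission and signal to noise over triplicate slides.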 Conditions: higher = more signal.

Dihydroorotate dehydrogenase (quinone), mitochondrial (Plasmodium falciparum (isolate 3D7)), sequence (Q08210 whole entry, looked up): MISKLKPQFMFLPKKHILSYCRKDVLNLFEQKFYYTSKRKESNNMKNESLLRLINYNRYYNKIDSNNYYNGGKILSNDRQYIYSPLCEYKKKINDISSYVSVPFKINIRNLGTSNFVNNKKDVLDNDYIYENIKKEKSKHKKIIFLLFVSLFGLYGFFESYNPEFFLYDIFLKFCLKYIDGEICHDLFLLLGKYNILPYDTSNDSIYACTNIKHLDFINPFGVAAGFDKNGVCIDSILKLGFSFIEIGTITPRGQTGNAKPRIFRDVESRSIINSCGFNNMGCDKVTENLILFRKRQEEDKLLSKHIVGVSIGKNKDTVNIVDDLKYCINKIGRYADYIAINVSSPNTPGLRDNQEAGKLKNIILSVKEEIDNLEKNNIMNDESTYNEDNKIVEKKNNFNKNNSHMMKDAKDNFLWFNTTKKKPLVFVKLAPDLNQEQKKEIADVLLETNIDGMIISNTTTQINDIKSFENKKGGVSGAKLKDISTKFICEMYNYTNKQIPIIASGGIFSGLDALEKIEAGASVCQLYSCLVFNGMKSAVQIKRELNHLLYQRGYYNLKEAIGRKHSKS
E3 ubiquitin-protein ligase XIAP (Homo sapiens), sequence (P98170 whole entry, looked up): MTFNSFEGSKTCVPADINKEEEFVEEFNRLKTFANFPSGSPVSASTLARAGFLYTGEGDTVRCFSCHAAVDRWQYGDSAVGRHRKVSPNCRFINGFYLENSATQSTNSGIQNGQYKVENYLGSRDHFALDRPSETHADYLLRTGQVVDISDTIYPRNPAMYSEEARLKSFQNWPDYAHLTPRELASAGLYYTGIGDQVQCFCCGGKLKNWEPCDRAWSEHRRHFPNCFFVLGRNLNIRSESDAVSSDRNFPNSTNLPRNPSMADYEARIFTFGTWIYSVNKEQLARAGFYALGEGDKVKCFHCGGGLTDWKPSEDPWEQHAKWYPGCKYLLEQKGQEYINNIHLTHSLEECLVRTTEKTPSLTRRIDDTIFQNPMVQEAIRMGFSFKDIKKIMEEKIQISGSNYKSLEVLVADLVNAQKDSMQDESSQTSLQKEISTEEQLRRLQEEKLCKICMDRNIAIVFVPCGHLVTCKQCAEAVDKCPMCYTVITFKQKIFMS

Turning to `COC(=O)[C@@]1(Cc2ccc(OC)cc2)[C@H]2c3cc(C(=O)N(C)C)n(Cc4cccc5ccccc45)c3C[C@H]2CN1C(=O)c1ccccc1`, the z-score in [1] was -1.75; in assay [2] it was 0.897 (inactive); in [3], -2.01 (inactive); in [5] it was 2.31 (inactive); in [6], 0.872 (inactive); in assay [7], -0.353 (inactive). The z-score in assay [8] was -0.999 (inactive); in assay [9], -2.66. The composite z-score in [4] was -3.49 (inactive); in [10] it was 0.101.

As to `COc1ccc(C(O)C2C=CC3C(=O)N(c4ccccc4)C(=O)C3N2Nc2ccc(C(C)C)cc2)cc1OCc1ccccc1` (stereo not given), the z-score is -0.217 in assay [1]; -1.78 (inactive) in [2]; -0.0284 (inactive) in assay [3]; 2.33 (inactive) in assay [5]; 0.165 (inactive) in [6]; -1.91 (inactive) in [7]. Further, the z-score in assay [8] was -1.38 (inactive); in [9], -0.291. Further, the composite z-score in assay [4] is 0.785 (inactive); in assay [10], -0.0535.

Take `COCCOC(=O)N1C(=O)[C@@]2(c3cc(C#CC4=CCCCC4)ccc31)[C@H](C(N)=O)[C@H]1C(=O)O[C@H](c3ccccc3)[C@H](c3ccccc3)N1[C@@H]2c1ccc(OCCO)cc1`: the z-score in assay [1] was -0.746; in [2], 1.04 (inactive); in assay [3] it was -1.95 (inactive); in [5], 1.67 (inactive); in assay [6], 2.53 (inactive); in assay [7], 0.0123 (inactive). The z-score in [8] is 0.505 (inactive); in [9], -3.18. The composite z-score in assay [4] is 0.948 (inactive); in assay [10], -0.102.

With `COC(=O)[C@@]1(Cc2ccc(F)cc2)[C@H]2c3cc(C(=O)N(C)C)n(CC4CC4)c3C[C@H]2CN1C(=O)c1ccccc1`, the z-score in [1] was -0.881; in assay [2] it was 1.78 (inactive); in [3], -1.37 (inactive); in assay [5] it was 0.206 (inactive); in [6], 0.479 (inactive); in [7], -0.868 (inactive). Moreover, the z-score in assay [8] is -0.398 (inactive); in assay [9], -2.09. Further, the composite z-score in assay [4] was -0.0778 (inactive); in assay [10], 0.454.

On to `C=CCNC(=O)[C@H]1[C@@H]2C(=O)O[C@@H](c3ccccc3)[C@@H](c3ccccc3)N2[C@@H](c2ccc(OCCO)cc2)[C@]12C(=O)N(C(=O)OCCOC)c1ccccc12`, for which the z-score in [1] was -0.732; in assay [2], 1.41 (inactive); in [3], -0.738 (inactive); in [5] it was 1.11 (inactive); in assay [6] it was 2.32 (inactive); in assay [7], -0.595 (inactive). Moreover, the z-score in [8] was -1.27 (inactive); in assay [9], -0.0749. The composite z-score in [4] was 1.17 (inactive); in assay [10], -0.0969.

As for `C=CC[C@@]1(C(=O)N(C)C)N=C(c2ccc(OCCCO)cc2)O[C@@H]1c1ccccc1N=[N+]=[N-]`, the z-score in [1] was -0.614; in [2], 0.093 (inactive); in assay [3], -2.82 (inactive); in assay [5] it was 0.314 (inactive); in [6], 0.274 (inactive); in assay [7], -0.112 (inactive). Also, the z-score in [8] is 0.0912 (inactive); in assay [9], -1.71. For the same compound, the composite z-score in [4] was -0.007 (inactive); in assay [10], 0.0794.

Take `C=CCNC(=O)[C@H]1[C@@H]2C(=O)O[C@@H](c3ccccc3)[C@@H](c3ccccc3)N2[C@@H](c2ccccc2OCCO)[C@]12C(=O)Nc1ccc(C#CC3=CCCCC3)cc12`: the z-score in assay [1] was -2.93; in [2], 1.97 (inactive); in [3], -8.87 (active); in [5] it was 1.89 (inactive); in assay [6], 3.11 (inactive); in assay [7], -0.639 (inactive). In addition, the z-score in assay [8] is -0.0547 (inactive); in [9] it was -7.09. Moreover, the composite z-score in assay [4] was 0.266 (inactive); in assay [10] it was 0.112.

As for `O=C1c2ccccc2[C@@]2(Cc3ccccc3N(CC(F)(F)F)C2=O)[C@H](c2ccc(CO)cc2)N1Cc1ccccc1Cl`, the z-score in [1] was 0.0685; in assay [2], 0.386 (inactive); in assay [3] it was 0.192 (inactive); in assay [5] it was 0.848 (inactive); in assay [6], -0.399 (inactive); in assay [7], 0.424 (inactive). Besides, the z-score is -0.411 (inactive) in [8] and 0.638 in assay [9]. Also, the composite z-score in assay [4] is -22.2 (active); in assay [10], 0.176.

Take `CCOC(=O)C[C@H]1[C@H](OC(=O)Cc2ccc3c(c2)OCO3)[C@@H](NC(=O)c2ccc(-c3ccccc3)cc2)c2cc(OCCCO)ccc2N1C(=O)c1ccc2ccccc2n1`: the z-score in assay [1] is 0.138; in [2] it was -2.85 (inactive); in assay [3], 0.878 (inactive); in assay [5] it was -0.906 (inactive); in assay [6], -1.63 (inactive); in assay [7], 1.26 (inactive). Besides, the z-score in assay [8] was 0.455 (inactive); in [9], 0.356. For the same compound, the values for the composite z-score in assay [4] and in assay [10] were -2.91 (inactive) and -0.102, respectively.

For the compound `CC(C)(C)OC(=O)CC[C@]1(C(=O)O)N=C(c2ccc(OCCCO)cc2)O[C@H]1c1ccccc1N=[N+]=[N-]`, the z-score in assay [1] is 0.144; in assay [2], -0.278 (inactive); in assay [3] it was -1.32 (inactive); in [5], 0.286 (inactive); in [6], -0.715 (inactive); in assay [7], 0.0508 (inactive). For the same compound, the z-score in [8] is 0.49 (inactive); in assay [9], 0.056. The figures for the composite z-score in [4] and in assay [10] were -0.533 (inactive) and 0.0989, respectively.

`C=CCNC(=O)[C@H]1[C@@H]2C(=O)O[C@@H](c3ccccc3)[C@@H](c3ccccc3)N2[C@@H](c2ccc(OCCO)cc2)[C@]12C(=O)Nc1ccc(C#CC3=CCCCC3)cc12`: the z-score is 0.735 in assay [1]; 2.06 (inactive) in [2]; -1.21 (inactive) in assay [3]; 0.269 (inactive) in assay [5]; 2.97 (inactive) in [6]; 0.0358 (inactive) in assay [7]. Moreover, the z-score in assay [8] was -0.198 (inactive); in assay [9] it was -2.77. Also, the composite z-score is 0.472 (inactive) in [4] and 0.0435 in [10].

In the case of `CC(C)C[C@@H]1NC(=O)[C@H]2C[C@@H](C(=O)NCCCCCCN(C)C)[C@@H](c3ccc(O)cc3)N2C1=O`, the z-score in [1] is -0.447; in assay [2], -0.476 (inactive); in assay [3], -0.671 (inactive); in assay [5] it was -0.214 (inactive); in assay [6] it was -0.217 (inactive); in [7] it was 0.0306 (inactive). Besides, the z-score in [8] was 0.152 (inactive); in [9], -1.26. Further, the composite z-score was -0.687 (inactive) in assay [4] and 0.125 in [10].
